# Out of some 94,000 compounds screened, about 280 (0.3%) were called active. The list comes from a sample in which actives are over-represented; it also holds similar structures and randomly drawn compounds. A number with no mark means an inactive call.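 The calls were made as follows: active = activation above 40%, about the mean plus 3 SD, also judged a hit on visual image review; inconclusive = activation above 40% but not a hit on visual review; inactive = activation not above 40% and no visual hit.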
# Assay: enhancers of NFkB p65 translocation in HUVEC – imaging, IL-1B stimulus, high-content imaging, primary screen (AID 819);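 also: percent activation is computed from the nuclear over cytoplasmic p65 intensity ratio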
# Settings: HUVEC IL-1B NFkB p65 nuclear translocation imaging; at 2 µM; hits give high values
row,SMILES,activation
1,COC(=O)c1c(NC(=O)CSc2nncs2)sc2c1CCCCC2,144% (active)
2,CCC(=O)Nc1ccc2nc(C)n(Cc3ccccc3Cl)c(=O)c2c1,-5.54%
3,COC(=O)c1ccccc1OCC(=O)N1CCN(c2ccc(Cl)cc2)CC1,11.5%
4,O=C(NC1CCc2ccccc21)C12CN(Cc3ccccc3)CC1C(c1cccc([N+](=O)[O-])c1)=NO2 (centres undefined),-3.33%
5,CCOC(=O)C1=C(C)NC(C)=C(C(=O)OCC)C1c1ccccn1,1.56%
6,CC1=NC2(CCCc3c2no[n+]3[O-])N(O)C1(C)C (centres undefined),168% (active)
7,COc1cccc(/C=N/NC(=O)C(=O)N2CCCC2)c1,-4.21%
8,O=C(c1ccc2c(c1)OCO2)N1CCOCC1,-1.72%
9,Cc1cccc(C)c1NC1=NC(=S)N(c2ccc(N(C)C)cc2)C1(C)C,-11.7%
10,O=C(Nc1ccc(Cl)cc1)OCc1cc(-c2ccccc2)on1,15.4%
11,O=C(Nc1ccccc1[N+](=O)[O-])C1C(c2ccccc2)=C1c1ccccc1,-5.91%
12,O=C(O)c1ccccc1-c1ccccc1C(=O)Nc1cccc2ccccc12,8.14%
13,O=C(CSc1nnnn1-c1ccccc1)NCc1ccco1,-8.15%
14,CCN(CC)c1nc(-c2ccccc2)cc(C(F)(F)F)c1C#N,1.7%
15,O=C(Cn1c(-c2cscn2)nc2ccccc21)Nc1ccc(Cl)cc1,3.1%
16,CN(CC#CCC(c1ccccc1)c1ccccc1)C(C)(C)C,6.49%
17,COc1ccc(C2C=C(c3ccc(Br)cc3)Nc3nc(NS(C)(=O)=O)nn32)cc1 (centres undefined),5.63%
18,O=C(COc1ccc2ccccc2c1)N1CCN(C(=O)c2cccs2)CC1,-12.1%
19,O=C(Nc1cc2ccccc2oc1=O)C1CCCCC1,-8.41%
20,CN(C)/C=C/C(=O)c1ccccc1F,-2.94%
21,CCCn1nnc(NC(=O)COc2ccc(CC)cc2)n1,6.08%
22,Cc1cc(Nc2ccccc2)nc(N)n1,19.9%
23,O=C(Cc1ccc(S(=O)(=O)N2CCOCC2)s1)NCCC(c1ccccc1)c1ccccc1,7.66%
24,Cc1ccc2[nH]c(=O)c(CN(CCCN(C)C)C(=O)Nc3cccc(Cl)c3)cc2c1,20.3%
25,CC(=O)NS(=O)(=O)c1ccc(NC(=S)NC(=O)C(C)(C)C)cc1,4.05%
26,O=[N+]([O-])c1ccccc1OCCCCN1CCCCC1,-1.68%
27,ONC(=Nc1ccc(Cl)cc1)c1ccccc1Cl,16.3%
28,COC(=O)CNC(c1ccccc1Cl)c1cc(Br)ccc1NC(=O)CCN1CCOCC1 (centres undefined),0.94%
29,Cc1ccc(OCC(=O)N/N=C/c2ccncc2)cc1,9.97%

# — PubChem BioAssay AID819 (Columbia University Molecular Screening Center, 2007)
